Assay results published in PubChem BioAssay (Tox21).
Unmarked numbers belong to inactive results. Inconclusive results are not listed. A call without a number means that no potency is given here. Activity calls are given as the source filed them. Calls follow the shape of the full dose curve.

Molecular target: Acetylcholinesterase (Homo sapiens) (UniProt P22303)
Assay: Acetylcholinesterase (AChE) small molecule antagonists: enzyme-based qHTS assay (AID 1347397); also: nearly all actives have a fitted effect of over 55% in size
Conditions: Potency: AChE enzyme activity inhibition; outcome: AChE enzyme activity inhibition; series mostly up to 115 µM
Outline: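 Enzyme inhibition was scored from DTNB-detected thiocholine formed by recombinant human AChE acting on acetylthiocholine. The 30 min compound preincubation and 10 min substrate reaction were both run at room temperature, with DMSO as vehicle control.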

Acetylcholinesterase (Homo sapiens), sequence (P22303 whole entry, looked up): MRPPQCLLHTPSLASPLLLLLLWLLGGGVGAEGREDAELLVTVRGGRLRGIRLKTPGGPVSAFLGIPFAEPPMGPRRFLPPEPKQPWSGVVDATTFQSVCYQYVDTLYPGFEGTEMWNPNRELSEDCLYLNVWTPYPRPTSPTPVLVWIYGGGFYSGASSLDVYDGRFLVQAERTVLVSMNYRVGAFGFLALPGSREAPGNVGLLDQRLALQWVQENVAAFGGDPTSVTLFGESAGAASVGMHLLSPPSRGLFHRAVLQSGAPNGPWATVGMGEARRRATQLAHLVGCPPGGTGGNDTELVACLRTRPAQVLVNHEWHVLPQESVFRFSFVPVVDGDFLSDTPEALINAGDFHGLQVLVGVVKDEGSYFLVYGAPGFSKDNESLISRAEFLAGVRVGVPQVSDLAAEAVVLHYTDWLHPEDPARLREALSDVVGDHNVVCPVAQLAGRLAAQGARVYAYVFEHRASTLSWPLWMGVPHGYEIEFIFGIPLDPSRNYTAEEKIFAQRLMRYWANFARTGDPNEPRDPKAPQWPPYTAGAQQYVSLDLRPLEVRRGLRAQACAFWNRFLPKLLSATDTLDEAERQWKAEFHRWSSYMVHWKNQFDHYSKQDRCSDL

| Compound | Potency | activity change, negative = inhibition |
| --- | --- | --- |
| Cc1ccc(C(=O)O)cc1 | inactive | – |
| Cl[Si](Cl)(c1ccccc1)c1ccccc1 | inactive | – |
| Cc1ccc(-c2cc(C(F)(F)F)nn2-c2ccc(S(N)(=O)=O)cc2)cc1 | inactive | – |
| C[C@H]1C[C@H]2[C@@H]3CCC4=CC(=O)C=C[C@]4(C)[C@@]3(F)[C@@H](O)C[C@]2(C)[C@@]1(O)C(=O)COP(=O)(O)O | inactive | – |
| O=C(c1ccccc1O)c1ccccc1O | inactive | – |
| N[C@H]1CN(c2c(F)cc3c(=O)c(C(=O)O)cn(C4C[C@H]4F)c3c2Cl)CC12CC2 (stereo not given in full) | inactive | – |
| CCCCCCCCCCCCCCCCCC(=O)OCC(CC)CCCC (stereo not given) | inactive | – |
| Cc1oc(-c2ccccc2)nc1CCOc1cccc2c1ccn2CCC(=O)O | inactive | – |
| CO[C@@]1(NC(=O)CSC[C@@H](N)C(=O)O)C(=O)N2C(C(=O)O)=C(CSc3nnnn3C)CS[C@@H]21 | inactive | – |
| Cc1cc(C(C)(C)C)c(O)c(C)c1CC1=NCCN1 | inactive | – |
| Cc1ccc(C=O)cc1 | inactive | – |
| CN(C)CCC(c1ccccc1)c1ccccn1 (stereo not given) | inactive | – |
| O=c1c(O)c(O)c1=O | inactive | – |
| CCC(=O)O[C@@H]1C[C@H]2CC[C@]1(C)C2(C)C | inactive | – |
| CC(CC(C#N)(c1ccccc1)C(C)C)N(C)C (stereo not given) | inactive | – |
| CC(=O)O[C@H](CC(=O)[O-])C[N+](C)(C)C | inactive | – |
| O=c1[nH]c(=O)c2cn[nH]c2[nH]1 | inactive | – |
| CCCCOCCOCCO | inactive | – |
| Cn1cc(S(C)=O)c(=O)c2ccc(F)cc21 (stereo not given) | inactive | – |
| CN(C)CCCOC1(Cc2ccccc2)CCCCCC1 | inactive | – |

| Compound | Potency | activity change, negative = inhibition |
| --- | --- | --- |
| O=c1oc2c(O)c(O)cc3c(=O)oc4c(O)c(O)cc1c4c23 | – | 3.59% [at 23.6 µM] |
| CC(=O)N/N=C/c1ccc([N+](=O)[O-])o1 | inactive | – |
| CN1CCC(OC(c2ccccc2)c2ccccc2)CC1 | inactive | – |
| Nc1ccc([N+](=O)[O-])c(C(F)(F)F)c1 | inactive | – |
| CC1CC(C)C(=O)C1=O (stereo not given) | inactive | – |
| OCCN(CCO)c1cccc(Cl)c1 | inactive | – |
| Nc1ccc(O)c([N+](=O)[O-])c1 | inactive | – |
| O=C(O)c1cccc(C[C@@H]2COc3ccc(OCc4nc5cc(F)ccc5s4)cc3[C@@H]2O)c1 | inactive | – |
| O=C(O)c1ccc(O)cc1 | inactive | – |
| Cc1cn([C@H]2C[C@H](F)[C@@H](CO)O2)c(=O)[nH]c1=O | inactive | – |
| O=C1c2ccccc2C(=O)N1CCl | inactive | – |
| NC(=O)N1c2ccccc2C=Cc2ccccc21 | inactive | – |
| CCC(C)(C)C | inactive | – |
| Fc1ccccc1-c1ccccc1 | inactive | – |
| CCOB(OCC)OCC | inactive | – |
| C=COCC1CCC(CO)CC1 (stereo not given) | inactive | – |
| CN(C)c1ccc(Cc2ccc(N(C)C)cc2)cc1 | inactive | – |
| Cc1oc(C)c(C(=O)Nc2ccccc2)c1C | inactive | – |
| CC(C(=O)O)c1cccc(Oc2ccccc2)c1 (stereo not given) | inactive | – |
| O=C1CCCCCN1SSN1CCCCCC1=O | inactive | – |

Molecular target: Acetylcholinesterase (Homo sapiens) (UniProt P22303)
Assay: Acetylcholinesterase (AChE) small molecule antagonists: fluorescence cell-based qHTS assay (AID 1347398); also: nearly all actives have a fitted effect of over 50% in size
Conditions: SH-SY5Y cells; Potency: AChE activity; outcome: AChE activity; series mostly up to 115 µM
Outline: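 Endogenous acetylcholinesterase of SH-SY5Y neuroblastoma cells is measured in situ. After overnight attachment and 30 min compound exposure, cells receive acetylthiocholine and Thiolite Green; fluorescence is read after 40 min at room temperature.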

| Compound | Potency | activity change, negative = inhibition |
| --- | --- | --- |
| Cc1ccc(C(=O)O)cc1 | inactive | – |
| Cl[Si](Cl)(c1ccccc1)c1ccccc1 | inactive | – |
| Cc1ccc(-c2cc(C(F)(F)F)nn2-c2ccc(S(N)(=O)=O)cc2)cc1 | inactive | – |
| C[C@H]1C[C@H]2[C@@H]3CCC4=CC(=O)C=C[C@]4(C)[C@@]3(F)[C@@H](O)C[C@]2(C)[C@@]1(O)C(=O)COP(=O)(O)O | inactive | – |
| O=C(c1ccccc1O)c1ccccc1O | inactive | – |
| N[C@H]1CN(c2c(F)cc3c(=O)c(C(=O)O)cn(C4C[C@H]4F)c3c2Cl)CC12CC2 (stereo not given in full) | inactive | – |
| CCCCCCCCCCCCCCCCCC(=O)OCC(CC)CCCC (stereo not given) | inactive | – |
| Cc1oc(-c2ccccc2)nc1CCOc1cccc2c1ccn2CCC(=O)O | inactive | – |
| CO[C@@]1(NC(=O)CSC[C@@H](N)C(=O)O)C(=O)N2C(C(=O)O)=C(CSc3nnnn3C)CS[C@@H]21 | inactive | – |
| Cc1cc(C(C)(C)C)c(O)c(C)c1CC1=NCCN1 | inactive | – |
| Cc1ccc(C=O)cc1 | inactive | – |
| CN(C)CCC(c1ccccc1)c1ccccn1 (stereo not given) | inactive | – |
| O=c1c(O)c(O)c1=O | inactive | – |
| CCC(=O)O[C@@H]1C[C@H]2CC[C@]1(C)C2(C)C | inactive | – |
| CC(CC(C#N)(c1ccccc1)C(C)C)N(C)C (stereo not given) | inactive | – |
| CC(=O)O[C@H](CC(=O)[O-])C[N+](C)(C)C | inactive | – |
| O=c1[nH]c(=O)c2cn[nH]c2[nH]1 | inactive | – |
| CCCCOCCOCCO | inactive | – |
| Cn1cc(S(C)=O)c(=O)c2ccc(F)cc21 (stereo not given) | inactive | – |
| CN(C)CCCOC1(Cc2ccccc2)CCCCCC1 | inactive | – |

| Compound | Potency | activity change, negative = inhibition |
| --- | --- | --- |
| O=c1oc2c(O)c(O)cc3c(=O)oc4c(O)c(O)cc1c4c23 | – | 4.39% [at 23.8 µM] |
| CC(=O)N/N=C/c1ccc([N+](=O)[O-])o1 | inactive | – |
| CN1CCC(OC(c2ccccc2)c2ccccc2)CC1 | inactive | – |
| Nc1ccc([N+](=O)[O-])c(C(F)(F)F)c1 | inactive | – |
| CC1CC(C)C(=O)C1=O (stereo not given) | inactive | – |
| OCCN(CCO)c1cccc(Cl)c1 | inactive | – |
| Nc1ccc(O)c([N+](=O)[O-])c1 | inactive | – |
| O=C(O)c1cccc(C[C@@H]2COc3ccc(OCc4nc5cc(F)ccc5s4)cc3[C@@H]2O)c1 | inactive | – |
| O=C(O)c1ccc(O)cc1 | inactive | – |
| Cc1cn([C@H]2C[C@H](F)[C@@H](CO)O2)c(=O)[nH]c1=O | inactive | – |
| O=C1c2ccccc2C(=O)N1CCl | inactive | – |
| NC(=O)N1c2ccccc2C=Cc2ccccc21 | inactive | – |
| CCC(C)(C)C | inactive | – |
| Fc1ccccc1-c1ccccc1 | inactive | – |
| CCOB(OCC)OCC | inactive | – |
| C=COCC1CCC(CO)CC1 (stereo not given) | inactive | – |
| CN(C)c1ccc(Cc2ccc(N(C)C)cc2)cc1 | inactive | – |
| Cc1oc(C)c(C(=O)Nc2ccccc2)c1C | inactive | – |
| CC(C(=O)O)c1cccc(Oc2ccccc2)c1 (stereo not given) | inactive | – |
| O=C1CCCCCN1SSN1CCCCCC1=O | inactive | – |
